Reference: PubChem BioAssay AID924 (National Center for Advancing Translational Sciences (NCATS), 2007)
Several values for one entry are separate records, joined by “and”; a condition that tells them apart may be missing. Equal values may be shown once. About 1,200 (0.92%) of roughly 130,000 compounds were called active. Roughly 3% stayed inconclusive and do not appear here. Many of the other results were omitted from the sample, so actives are more common in it than they were. Unmarked numbers belong to inactive results. Calls follow the shape of the dose curve; as a rule, active = well fitted cell-killing curve with a large enough effect; inconclusive = small, poorly fitted or top-dose-only effect; inactive = no such curve, though single readings can be large or run the other way.

Test: qHTS Screen for Compounds that Selectively Target Cancer Cells with p53 Mutations: Cytotoxicity of p53ts Cells at the Permissive Temperature; also: nearly all actives have a fitted effect of over 55% in size;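 as to activity change, negative = cytotoxicity: 0% = DMSO and -100% = full killing by reference compound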
Conditions: H1299-p53A138V at 32C, ATP luminescence viability, 24 h; series mostly up to 46.1 µM; activity change, negative = cytotoxicity: at the top concentration
Excerpt: NIH Chemical Genomics Center [NCGC] NIH Molecular Libraries Screening Centers Network [MLSCN] MLSCN Grant: 1 X01 MH079844-01 Assay Submitter (PI): Dr. SUN, YI, University of Michigan NCGC Assay Overview: Synthetic Lethal Screen for Compounds to Kill Cancer Cells with p53 Mutation. Tumor suppressor gene p53 serves as a major cellular barrier against tumorigenesis. […] The goal of this screening is to identify small molecule probes that selectively kill cancer cells with mutations in p53. This screening was carried out using two lines of H1299 lung cancer cells. The H1299-p53 A138V line express a temperature sensitive p53 mutant (p53ts) in which the mutant p53 protein (A138V) is in the mutant confirmation when grown at 39C (the nonpermissive temperature) and in the wild type conformation when grown at 32C (the permissive temperature). A H1299-neo line (p53 null) grown at both 39C and 32C were used as counter-screens to filter out false positive associated with temperature shifting. The small molecular compounds that selectively target mutant p53-containing cancer cells were selected as candidate probes for further study. A cytotoxicity assay based on the measurement of ATP contents in cells was used in this screen. Concentration-responses of all the compounds in the library collection were determined in qHTS using the cell lines and temperature conditions as above.
NCGC Assay Protocol Summary: Both the H1299-p53A138V and H1299-neo cell lines were provided by Dr.Yi Sun, a PI at the University Michigan. The cells were maintained and cultured at 37C. The resuspended frozen cells were used to plate the cells in the 1536-well assay plates at a density of 600 cells per well in 5 ul medium. The assay plates with the cells were incubated at 37C for 16 to 30 hours before the experiments. The library compounds in DMSO solution were added to the cells in assay plates and incubated 24 hours at 39C (for mutant p53 conformation) or 32C (for normal p53 conformation as control). An ATP_lite assay kit (PerkinElmer) was used to determine the cell viability. Tomaxifen (100uM) was used as the positive control for cell killing. Data were normalized to the controls for basal activity (DMSO only) and 100% killing (100uM tamoxifen). AC50 values were determined from concentration-response data modeled with the standard Hill equation. P53 assay protocol: 1. Reagent; 5 uL H1299-p53A138V or H1299-neo cell cells/well 2. Time; overnight; 37C incubation 3. Compounds; 23 nL; 5.9 nM to 46 uM 4. Controls; 23 nL; Tamoxifen 100 uM 5. Time; 24 hr; 37C incubation 6. Reagent; 3 uL; ATP_Lite reagent 7. Time; 20 min; Room Temperature 8. Detection; Luminescence; Viewlux plate reader Keywords: p53, synthetic lethal, cancer, cell viability, cytotoxicity, H1299 cell line, luminescence, MLSMR, MLSCN, NIH Roadmap, qHTS, NCGC
Potency is read from the fitted curve at half-maximal effect.

For `CCN(CC)S(=O)(=O)c1cc(C(=O)Nc2ccccn2)ccc1C`, which Potency is on record?
The Potency was 10 µM (active).

Which Potency does the source give for `C=CC(=O)c1ccc2ccccc2c1` here?
Its Potency is 12.6 µM (active).

Which “activity change, negative = cytotoxicity” value does the source give for `Cc1ccc(-c2nc(S(=O)(=O)c3ccc(C)cc3)c(N3CCCCCC3)o2)cc1` here?
Its value is 8.12%.

Which “activity change, negative = cytotoxicity” value does the source give for `O=C(CN1C(=O)c2cccnc2Oc2ccc(Cl)cc21)NCCc1ccccc1` here?
The value was -3.47%.

Which “activity change, negative = cytotoxicity” value does the source give for `Cc1nc2ccccc2n1C(=O)N1CCOCC1` here?
The value was -6.66%.

With `CCOC(=O)c1cc(-c2ccccc2)n(CCC(=O)Nc2ccccc2CC)c1C` as the molecule, how does the “activity change, negative = cytotoxicity” value read?
Its value is 7.84%.

Which “activity change, negative = cytotoxicity” value does the source give for `Cc1ccc(S(=O)(=O)/N=C(/Nc2ccccn2)c2ccc(Cl)cc2)cc1` here?
The value was -19.2%.

For `COC(=O)c1ccccc1NC(=O)Cn1c(=O)cc(C)c2c(C)nn(-c3cccc(Cl)c3C)c21`, which “activity change, negative = cytotoxicity” value is on record?
Its value is 1.69%.

With `Cc1ccc(NC(=O)CSc2nc3c([nH]c4ccccc43)c(=O)n2-c2ccccc2)c(C)c1` as the molecule, how does the “activity change, negative = cytotoxicity” value read?
The value was -0.407%.

For `Cc1nc(-c2ccc(NC(=O)c3cccs3)cc2)cs1`, which Potency is on record?
Its Potency is 1.26 µM (active).

For `Fc1ccc2nc(N3CCCCC3)sc2c1`, which “activity change, negative = cytotoxicity” value is on record?
The value was -9.36%.

For `COc1ccc(/C=C/NC(=O)Cc2ccc(OC)c(OC)c2)cc1`, which activity change, negative = cytotoxicity is on record?
The activity change, negative = cytotoxicity was -5.23% [at 9.22 µM] and 5.05% [at 9.22 µM].

With `CCOc1ccc(C(=O)Nc2ccc3nc4c(c(Nc5ccccc5OC)c3c2)CCCC4)cc1` as the molecule, how does the “activity change, negative = cytotoxicity” value read?
Its value is -14.2%.

For `Cc1ccccc1Nc1nn2c(=O)c3ccc(C(=O)NCCc4ccc(Cl)cc4)cc3nc2s1`, which Potency is on record?
The Potency was 15.8 µM (active).

Which “activity change, negative = cytotoxicity” value does the source give for `CCC1(C)CC(=O)c2c(ccc3oc(C(=O)Nc4ccc(C(C)=O)cc4)c(C)c23)O1` (stereo unspecified) here?
Its value is -8.14%.

For `CCOc1cc(C(=O)Nc2ncccn2)cc(OCC)c1OCC`, which “activity change, negative = cytotoxicity” value is on record?
The value was -3.26%.

For `O=C(NCCc1ccc(Cl)cc1)c1ccc2nc(CCc3ccccc3)oc2c1`, which “activity change, negative = cytotoxicity” value is on record?
The value was 0.682%.

With `C/C(=C\C(=O)c1ccccc1)Nc1cccc(O)c1` as the molecule, how does the Potency read?
Its Potency is 10 µM (active).

For `CC1(C)CC(=O)c2cc(OCC(=O)NCC3CCCO3)ccc2O1` (stereo unspecified), which “activity change, negative = cytotoxicity” value is on record?
Its value is -7.04%.

Which “activity change, negative = cytotoxicity” value does the source give for `O=C(CSc1oc(-c2ccc(F)cc2)nc1S(=O)(=O)c1ccc(Br)cc1)NC1CCCCC1` here?
Its value is -3.41%.

Which “activity change, negative = cytotoxicity” value does the source give for `CCOC(=O)c1cc2c(=O)n3ccccc3nc2n(CC2CCCO2)c1=NC(=O)c1ccccc1Br` (stereo unspecified) here?
The value was 3.37%.

Which “activity change, negative = cytotoxicity” value does the source give for `CCc1ccc2oc(-c3ccc(C)c(NC(=O)/C=C/c4ccco4)c3)nc2c1` here?
The value was -25.8%.

Which “activity change, negative = cytotoxicity” value does the source give for `COc1cccc(NC(=O)CSC2=Nc3ccccc3C3=NC(CC(=O)NC4CCCCC4)C(=O)N23)c1` (stereo unspecified) here?
The value was -4.48%.

Which “activity change, negative = cytotoxicity” value does the source give for `COc1ccc(CNC(=O)c2ccc(NC(=O)N3CC4CCCN4c4ccccc43)cc2)cc1` (stereo unspecified) here?
The value was -3.58%.

Which “activity change, negative = cytotoxicity” value does the source give for `CCn1c(C)c(C)c2cc(C(=O)N3CCN(c4cccc(C)c4C)CC3)ccc21` here?
The value was -5.04%.

With `Cc1ccc(S(=O)(=O)c2nc(-c3ccco3)oc2SCC(=O)Nc2ccc(F)cc2)cc1` as the molecule, how does the “activity change, negative = cytotoxicity” value read?
Its value is -9.87%.

Which “activity change, negative = cytotoxicity” value does the source give for `CCN(CC)S(=O)(=O)c1cccc(C(=O)Nc2ccccc2)c1` here?
Its value is -19.7%.

Which “activity change, negative = cytotoxicity” value does the source give for `CC1CCCN(c2nc3c(S(=O)(=O)c4ccc(C(C)C)cc4)nnn3c3ccsc23)C1` (stereo unspecified) here?
The value was 6.56%.

Which “activity change, negative = cytotoxicity” value does the source give for `CCOC(=O)N1CCc2c(sc(NCc3cccc(F)c3)c2C(=O)Nc2ccccc2OCC)C1` here?
Its value is 19.6%.

With `O=C(Nc1ncccn1)c1cccs1` as the molecule, how does the “activity change, negative = cytotoxicity” value read?
The value was -9.12%.

Which “activity change, negative = cytotoxicity” value does the source give for `CCn1cc(C(=O)NCCc2ccccc2)c(=O)c2cc(S(=O)(=O)N3CCCCCC3)ccc21` here?
Its value is 15.6%.

Which “activity change, negative = cytotoxicity” value does the source give for `COc1ccc(-c2noc(CSc3nnc(-c4ccccc4)n3-c3ccc(F)cc3)n2)c(OC)c1` here?
The value was 24.7%.

With `c1c2c(cc3sc(N4CCCCC4)nc13)OCCO2` as the molecule, how does the Potency read?
The Potency was 1.26 µM (active).

For `Cc1c(C(=O)NCc2ccccc2Br)oc2ccc3c(c12)C(=O)CC(C)(C)O3`, which Potency is on record?
Its Potency is 12.6 µM (active).

With `Cc1nnc(NC(=O)CSc2nc3c([nH]c4ccccc43)c(=O)n2-c2cccc(Cl)c2)s1` as the molecule, how does the “activity change, negative = cytotoxicity” value read?
Its value is -0.819%.

Which “activity change, negative = cytotoxicity” value does the source give for `O=C1N(Cc2ccccc2)c2ccc(Cl)cc2C1(O)c1c[nH]c2ccccc12` (stereo unspecified) here?
Its value is 4.69%.

Which “activity change, negative = cytotoxicity” value does the source give for `COc1ccc(-c2ccc(=O)n(CC(=O)Nc3ccc(Br)cc3F)n2)cc1` here?
Its value is -22.2%.

For `Cc1ccc(CSc2nc3cccnc3n2Cc2ccc(C(=O)NC3CC3)cc2)cc1`, which Potency is on record?
Its Potency is 2.24 µM (active).

With `O=C(CSc1nnc(CNC(=O)c2ccccc2)n1-c1ccc(F)cc1)Nc1ccccc1F` as the molecule, how does the “activity change, negative = cytotoxicity” value read?
The value was 2.75%.

For `COC(=O)c1sc(NC(=O)c2csc3c2CCCC3)nc1C`, which “activity change, negative = cytotoxicity” value is on record?
The value was -10.1%.

Which “activity change, negative = cytotoxicity” value does the source give for `COc1cccc(CNC(=O)CSc2c3c(nc4cc(Cl)ccc24)CCCC3)c1` here?
The value was 5.88%.

For `CCOC(=O)c1nnn(CC(=O)NC(=O)Nc2ccccc2F)c1C(=O)OCC`, which “activity change, negative = cytotoxicity” value is on record?
Its value is -0.4%.

With `CCOc1ccc(C(=O)c2cn(Cc3ccccc3OC)c3ccc(F)cc3c2=O)cc1` as the molecule, how does the “activity change, negative = cytotoxicity” value read?
The value was 10.8%.

With `COc1ccc(NC(=O)NC(C)c2c(-n3cccc3)sc(C)c2C)cc1OC` (stereo unspecified) as the molecule, how does the “activity change, negative = cytotoxicity” value read?
The value was 21.5%.

With `CCCCS(=O)(=O)c1oc(-c2cccs2)nc1S(=O)(=O)c1ccccc1` as the molecule, how does the Potency read?
Its Potency is 17.8 µM (active).

For `O=C(NCc1ccc(F)cc1)c1ccc(Cn2c(SCc3ccc(F)cc3)nc3cccnc32)cc1`, which “activity change, negative = cytotoxicity” value is on record?
Its value is -25.6%.

For `CCc1ccc2ncc3c(-c4ccc(C)cc4)nn(CC(=O)NCc4ccccc4)c3c2c1`, which “activity change, negative = cytotoxicity” value is on record?
The value was -5.08%.

For `Cc1cccc(N2CCN(C(=O)CCn3c(=O)c4cccn4c4cccnc43)CC2C)c1` (stereo unspecified), which “activity change, negative = cytotoxicity” value is on record?
Its value is 3.1%.

Which “activity change, negative = cytotoxicity” value does the source give for `CC(C)Sc1oc(-c2cccs2)nc1S(=O)(=O)c1ccc(Cl)cc1` here?
Its value is 7.99%.

Which “activity change, negative = cytotoxicity” value does the source give for `Cc1ccc2oc(C(=O)Nc3ccc(S(=O)(=O)N4CCCCCC4)cc3)cc(=O)c2c1` here?
Its value is -1.14%.

With `COc1ccc(C(CCN(Cc2ccc(OC)c(OC)c2)C(=O)CCl)c2ccccc2)cc1` (stereo unspecified) as the molecule, how does the Potency read?
Its Potency is 5.01 µM (active).
